# Measurements reported in paper PMC12136788.
# In all, about 24,000 sequences were measured (“enrichment r”: median about 0.99, highest 2% from about 3.7 on). Only a selection was taken, and the highest values are over-represented in it overall.
# T1: UNK ZnF1-3 (human, UniProt Q9C0B0 31-174)
# T1 sequence: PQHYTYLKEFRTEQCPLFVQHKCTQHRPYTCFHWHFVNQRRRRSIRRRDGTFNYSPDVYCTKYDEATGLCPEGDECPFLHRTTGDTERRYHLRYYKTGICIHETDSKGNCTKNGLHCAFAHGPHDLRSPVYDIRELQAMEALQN
# B1: chr5:64741823:64741824:+_ENSMUSG00000029174_ENSMUST00000119756|mus_mus|motif|central (ssRNA)
# RNA: GGGAGUUCUACAGUCCGACGAUCAAUAAAUAUGUCAGACCCCACAGCUACAGGUCCCACACUAGCAAUAACAGGGAAUCGGAAAACUGUGAUUUCCUUAUGAAACAUUUACCUGUGACUUGAAAGGGUAAGCAAAAACCAUACCAACAGAGGAUUGAGCAUCA
# B2: chr16:94664741:94664742:+_ENSMUSG00000040785_ENSMUST00000117648|mus_hu|mus_mus_mus_hu_False|1_98 (ssRNA)
# RNA: GGGAGUUCUACAGUCCGACGAUCUGGUACUGAUCUUUGCAUUGGAUAUUCAGGAGAAAGGCUGGCCAAGGGUGUAUAUAUGCUGGUGUACUGGGGCAAACCUGGUAACACGUUUAUGUAUGCUGGCGGUGUCUGGGUGCCAAACAACAGAGGAUUGAGCAUCA
# B3: chr1:44133529:44133530:+_ENSG00000066135_ENST00000372396|hu_mus|FALSE|FALSE (ssRNA)
# RNA: GGGAGUUCUACAGUCCGACGAUCGAACUCGGCUGCUUCCGGUGUGGGCAGAGUGUGGUCAAUAACCAUGCUGUCCUUCCCAGCUUUCCAAAGUUUGUAGCGUUCCGGCUGGAACCUCCUCACGAACACGUCCAUGGAGAUCUUCAACAGAGGAUUGAGCAUCA
# B4: chr10:75008345:75008346:-_ENSG00000213551_ENST00000372950|hu_hu|motif|central (ssRNA)
# RNA: GGGAGUUCUACAGUCCGACGAUCCUAUAUCUUAGUCACACACCAGAGUUAAGCCAUCUGUCUUUGCUCAUUUUUCCCUCGGUGGACAACAUAAUAUGUUGGGAAGGGCUUUCCAGGAGGGCAUAACCGGGAGAUGAAUCUUACCAACAGAGGAUUGAGCAUCA
# B5: chr1:225611761:225611762:-_ENSG00000143815_ENST00000272163|hu_mus|hu_hu_hu_mus_True|8_88 (ssRNA)
# RNA: GGGAGUUCUACAGUCCGACGAUCCCAGGCCAUCGGCCUCUGACCACUUCACCAUCGACAAACUUCCUACUUGGCAUUUUCUAAAAUUAGUCUGGCCGCGCUCCGGCGGGAACUCCAGCCACUCCAGGGAGAAUAGUAGCAGCCCAACAGAGGAUUGAGCAUCA
# B6: chr2:179515052:179515053:+_ENSMUSG00000000305_ENSMUST00000000314|mus_hu|FALSE|FALSE (ssRNA)
# RNA: GGGAGUUCUACAGUCCGACGAUCGCUGUCCCAUGCAGUCACCGUGAACGCCACCUGCUCGGAGGGGACCUGCAGCUCCCGGGUGGCGAAGACUGUCCCAUCUGCCCCAACUUUGAAGUCCAUGCUGUUGGUCUCAUAUUGUGUCAACAGAGGAUUGAGCAUCA
# B7: 13037762_13037882_4555_3pUTR_ENSMUSG00000029571_ENSMUST00000031556|mouse|control|control (ssRNA)
# RNA: GGGAGUUCUACAGUCCGACGAUCUAAAAGGUACUCCUAUUUUAAAAACAUAUGAAUGAAACUAUCUUCUAAAAUAAGACGCAAUGUGUUAACAACCAGUUGAUUUAAGCACUUUAAAAGGCAGAAUGGAAAAGUCGGCACACCCAACAGAGGAUUGAGCAUCA
# B8: chr7:7676484:7676485:-_ENSG00000106399_ENST00000223129|hu_mus|FALSE|FALSE (ssRNA)
# RNA: GGGAGUUCUACAGUCCGACGAUCAAGUAUCACUUUUAAAAAAAGUUUAUAAAAAGGCUUAGUUGUAAACUGUCAUAAUAGAUUUACAAAAAAAUAUAUAUAUAUAAAAGAACAAAUUAAAUAUUAGAAAUUAUAGGAGUCGCUCAACAGAGGAUUGAGCAUCA
# B9: chr3:169711627:169711628:+_ENSG00000008952_ENST00000337002|hu_hu|motif|central (ssRNA)
# RNA: GGGAGUUCUACAGUCCGACGAUCUAAAAACAUACCCUUACAUGGUCUUAAUUUUAUGAAUUUAAGUGUUGAGAAAUAUCGGAAUAAUAAGUAACAAUUAAAAUAAAAUGUUUUAUUUGUAAAUUAUGUACAGAAUACACUUUACAACAGAGGAUUGAGCAUCA
# B10: chr11:31834330:31834331:+_ENSMUSG00000020300_ENSMUST00000109412|mus_mus|FALSE|FALSE (ssRNA)
# RNA: GGGAGUUCUACAGUCCGACGAUCAUAAAGUUCAGAGUAAUAGAUAAUCAUUGUUUAUGCCCUGUAAAGAAGUGGAACCAAAUCAUCUGUAAACACGCUUGUCACACAAUCACAAGUAAAUAUUAGCAGAAUAACAAUUUCUUACAACAGAGGAUUGAGCAUCA
# B11: chr19:15271055:15271056:-_ENSG00000074181_ENST00000263388|hu_mus|FALSE|FALSE (ssRNA)
# RNA: GGGAGUUCUACAGUCCGACGAUCAUAUAUAUUUUGUAAAAAAUAAUAAUAAUAAUAAGUUUGUUUAAAUGAAUUUGUCUCUAUACAAAAUGUAAAAAAGAAAAAAAUAAUAACUCACUCUUGUCAGAGUGUGAGACAAUGAGACAACAGAGGAUUGAGCAUCA
# B12: chr4:95690885:95690886:+_ENSMUSG00000028572_ENSMUST00000156910|mus_mus|mus_mus_mus_hu_False|8_78 (ssRNA)
# RNA: GGGAGUUCUACAGUCCGACGAUCUUUAGAAAAUGUUAAAUACCAUGCUAAAAUAUUGUAAUUUUAAUAUUUUAUUUUACCAGAAGUCACAGGCAAGCAGACACUACAAGAAUAUAUGAAAAUGAAACAACAGUGUAUAACUGUCAACAGAGGAUUGAGCAUCA
# B13: chr6:13577978:13577979:-_ENSMUSG00000042742_ENSMUST00000045235|mus_hu|FALSE|FALSE (ssRNA)
# RNA: GGGAGUUCUACAGUCCGACGAUCAAAAAGAAUUAUCACCAAUUACAAAAAGUUCAGUAAAUAUUGGAUCAUCAGACAAAAAAGGAACAUAAAAUGACUUUCUGUAACAUCACAAUUUUAGUUAGAAAAAAGAAAAAGAUAAGUCAACAGAGGAUUGAGCAUCA
# B14: chr11:99246628:99246629:-_ENSMUSG00000019761_ENSMUST00000103131|mus_mus|FALSE|FALSE (ssRNA)
# RNA: GGGAGUUCUACAGUCCGACGAUCAUAGUUUGCAUCAGUAAGAAAGUUUAUUGAAAUUUAUUAGUAAAUGAGAAAUUAAUAAGUAAGUGAGAAAGUUUUCUUCUUUUUUCUCCACAAAAGAACACUUUCUGAUAGAUGAAAAGACAACAGAGGAUUGAGCAUCA
# Target: T1, UNK ZnF1-3
# Experiment: nsRBNS (natural sequence RNA bind-n-seq); RBNS binding buffer (assumed for nsRBNS): 25 mM Tris pH 7.5, 150 mM KCl, 3 mM MgCl2, 0.01% Triton X-100, 500 ug/ml BSA, 20 U/ml SUPERase-In, 4 C; UNK is unkempt and MSI1 is Musashi-1; names of the RNAs are library labels; protein concentration not given here; high values mean tight binding
row,Binder,binding signal [enrichment R]
1,B1,1.44
2,B2,0.999
3,B3,0.602
4,B4,1.77
5,B5,1.19
6,B6,0.755
7,B7,1.37
8,B8,21.9
9,B9,5.94
10,B10,0.945
11,B11,4.58
12,B12,1.97
13,B13,3.59
14,B14,19.7
